Over roughly 16,000 sequences, “rpm ratio (pull-down/input)” has its median near 0.94; the highest 2% begin near 1.7. The list comes from a sample in which the highest values are over-represented; it also holds similar and randomly drawn sequences.

The target in the assay is T1, MBP-FoxP1dN (Mus musculus, UniProt P58462 326-579).
T1 sequence: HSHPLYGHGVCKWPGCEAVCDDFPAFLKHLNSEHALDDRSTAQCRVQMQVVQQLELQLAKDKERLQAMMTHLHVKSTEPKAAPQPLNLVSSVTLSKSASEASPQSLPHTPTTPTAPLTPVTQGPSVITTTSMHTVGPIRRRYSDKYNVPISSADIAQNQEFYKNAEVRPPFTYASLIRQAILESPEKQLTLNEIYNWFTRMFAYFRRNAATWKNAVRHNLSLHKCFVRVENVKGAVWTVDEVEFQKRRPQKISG
Briefly: PD-seq (MBP pull-down with sequencing); 20 mM Tris-HCl pH 7.5, 100 mM NaCl, 1.5 mM MgCl2, 0.4 uM protein, 0.1 uM dsDNA library, 30 min, room temperature, amylose pull-down; high values mean tight binding. The conditions noted are these: protein: recombinant; tags: His6-MBP; chain copies: 2; dsDNA, one strand shown. In short, it runs like this: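 Amylose resin was used to capture complexes formed during 30 min at room temperature in Tris pH 7.5 buffer with NaCl and MgCl2 between 0.4 µM His6-MBP-tagged mouse FoxP3 or FoxP1 fragment lacking the N-terminus, expressed in E. coli, and 0.1 µM Klenow-filled double-stranded degenerate DNA library. After three washes, the DNA was released with proteinase K, barcoded by PCR and sequenced on Illumina. Binding is pooled-replicate reads-per-million enrichment, pull-down over input.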
For “GATGATTGTTCTCCCAGCTGATGAATTATCAATATCGAGTAAACAAATTTTCCTAATCTTTCTGTTCAAGCGCCATCTAC”, the binding signal was 1.96 RPM ratio (pull-down/input). The value for “GATGATTGTTCTCCCAGCTGATGAATTCCTTTTATCGAGTAAACAAATTTTCCTAATCTTTCTGTTCAAGCGCCATCTAC” was 0.896 RPM ratio (pull-down/input); that for “GATGATTGTTCTCCCAGCTGATGAATTACGATCGTCGAGTAAACAAATTTTCCTAATCTTTCTGTTCAAGCGCCATCTAC” was 0.952 RPM ratio (pull-down/input). For the sequence “GATGATTGTTCTCCCAGCTGATGAATTAGTGTGTTCGAGTAAACAAATTTTCCTAATCTTTCTGTTCAAGCGCCATCTAC”, the binding signal is 1.35 RPM ratio (pull-down/input). Regarding “GATGATTGTTCTCCCAGCTGATGAATTTTATTTTTCGAGTAAACAAATTTTCCTAATCTTTCTGTTCAAGCGCCATCTAC”, the binding signal is 1.96 RPM ratio (pull-down/input). Turning to “GATGATTGTTCTCCCAGCTGATGAATTATGATTCTCGAGTAAACAAATTTTCCTAATCTTTCTGTTCAAGCGCCATCTAC”, the binding signal is 0.982 RPM ratio (pull-down/input). Take “GATGATTGTTCTCCCAGCTGATGAATTGCAACATTCGAGTAAACAAATTTTCCTAATCTTTCTGTTCAAGCGCCATCTAC”: the binding signal was 1.75 RPM ratio (pull-down/input).

In the case of “GATGATTGTTCTCCCAGCTGATGAATTCTAGTGGTCGAGTAAACAAATTTTCCTAATCTTTCTGTTCAAGCGCCATCTAC”, the binding signal is 0.86 RPM ratio (pull-down/input). As for “GATGATTGTTCTCCCAGCTGATGAATTGTTCGAGTCGAGTAAACAAATTTTCCTAATCTTTCTGTTCAAGCGCCATCTAC”, the binding signal is 1.05 RPM ratio (pull-down/input). Turning to “GATGATTGTTCTCCCAGCTGATGAATTCCGAGATTCGAGTAAACAAATTTTCCTAATCTTTCTGTTCAAGCGCCATCTAC”, the binding signal is 0.799 RPM ratio (pull-down/input). With “GATGATTGTTCTCCCAGCTGATGAATTATTAACCTCGAGTAAACAAATTTTCCTAATCTTTCTGTTCAAGCGCCATCTAC”, the binding signal was 1.06 RPM ratio (pull-down/input).

On to “GATGATTGTTCTCCCAGCTGATGAATTATTGTTGTCGAGTAAACAAATTTTCCTAATCTTTCTGTTCAAGCGCCATCTAC”, for which the binding signal was 3.22 RPM ratio (pull-down/input).

“GATGATTGTTCTCCCAGCTGATGAATTTTTGTACTCGAGTAAACAAATTTTCCTAATCTTTCTGTTCAAGCGCCATCTAC”: the binding signal is 1.14 RPM ratio (pull-down/input). Take “GATGATTGTTCTCCCAGCTGATGAATTATGAGATTCGAGTAAACAAATTTTCCTAATCTTTCTGTTCAAGCGCCATCTAC”: the binding signal was 0.995 RPM ratio (pull-down/input). The value for “GATGATTGTTCTCCCAGCTGATGAATTTTGCATTTCGAGTAAACAAATTTTCCTAATCTTTCTGTTCAAGCGCCATCTAC” was 1.29 RPM ratio (pull-down/input); that for “GATGATTGTTCTCCCAGCTGATGAATTGAAACGCTCGAGTAAACAAATTTTCCTAATCTTTCTGTTCAAGCGCCATCTAC” was 0.86 RPM ratio (pull-down/input).

With “GATGATTGTTCTCCCAGCTGATGAATTATGTTGGTCGAGTAAACAAATTTTCCTAATCTTTCTGTTCAAGCGCCATCTAC”, the binding signal was 1.87 RPM ratio (pull-down/input). Take “GATGATTGTTCTCCCAGCTGATGAATTTCACTGGTCGAGTAAACAAATTTTCCTAATCTTTCTGTTCAAGCGCCATCTAC”: the binding signal is 0.806 RPM ratio (pull-down/input).

Regarding “GATGATTGTTCTCCCAGCTGATGAATTCCTATTGTCGAGTAAACAAATTTTCCTAATCTTTCTGTTCAAGCGCCATCTAC”, the binding signal was 2.02 RPM ratio (pull-down/input). Regarding “GATGATTGTTCTCCCAGCTGATGAATTGGGGCACTCGAGTAAACAAATTTTCCTAATCTTTCTGTTCAAGCGCCATCTAC”, the binding signal was 0.856 RPM ratio (pull-down/input). The value for “GATGATTGTTCTCCCAGCTGATGAATTTAGGACGTCGAGTAAACAAATTTTCCTAATCTTTCTGTTCAAGCGCCATCTAC” was 0.956 RPM ratio (pull-down/input); that for “GATGATTGTTCTCCCAGCTGATGAATTTACGTCATCGAGTAAACAAATTTTCCTAATCTTTCTGTTCAAGCGCCATCTAC” was 1.45 RPM ratio (pull-down/input). With “GATGATTGTTCTCCCAGCTGATGAATTTATGATTTCGAGTAAACAAATTTTCCTAATCTTTCTGTTCAAGCGCCATCTAC”, the binding signal was 1.37 RPM ratio (pull-down/input). The value for “GATGATTGTTCTCCCAGCTGATGAATTGTATTATTCGAGTAAACAAATTTTCCTAATCTTTCTGTTCAAGCGCCATCTAC” was 1.67 RPM ratio (pull-down/input); that for “GATGATTGTTCTCCCAGCTGATGAATTTTTGGTTTCGAGTAAACAAATTTTCCTAATCTTTCTGTTCAAGCGCCATCTAC” was 0.984 RPM ratio (pull-down/input). Consider “GATGATTGTTCTCCCAGCTGATGAATTGTTGTTGTCGAGTAAACAAATTTTCCTAATCTTTCTGTTCAAGCGCCATCTAC”, for which the binding signal is 3.2 RPM ratio (pull-down/input).

As for “GATGATTGTTCTCCCAGCTGATGAATTGTTTTACTCGAGTAAACAAATTTTCCTAATCTTTCTGTTCAAGCGCCATCTAC”, the binding signal was 1.42 RPM ratio (pull-down/input). Take “GATGATTGTTCTCCCAGCTGATGAATTACGGGGTTCGAGTAAACAAATTTTCCTAATCTTTCTGTTCAAGCGCCATCTAC”: the binding signal was 0.931 RPM ratio (pull-down/input). “GATGATTGTTCTCCCAGCTGATGAATTTCTTTGGTCGAGTAAACAAATTTTCCTAATCTTTCTGTTCAAGCGCCATCTAC”: the binding signal is 0.881 RPM ratio (pull-down/input). Consider “GATGATTGTTCTCCCAGCTGATGAATTATATGAGTCGAGTAAACAAATTTTCCTAATCTTTCTGTTCAAGCGCCATCTAC”, for which the binding signal was 0.962 RPM ratio (pull-down/input). In the case of “GATGATTGTTCTCCCAGCTGATGAATTTCCGAGGTCGAGTAAACAAATTTTCCTAATCTTTCTGTTCAAGCGCCATCTAC”, the binding signal was 0.721 RPM ratio (pull-down/input). The value for “GATGATTGTTCTCCCAGCTGATGAATTTGGTTGTTCGAGTAAACAAATTTTCCTAATCTTTCTGTTCAAGCGCCATCTAC” was 1.29 RPM ratio (pull-down/input). For the sequence “GATGATTGTTCTCCCAGCTGATGAATTGTTTGGATCGAGTAAACAAATTTTCCTAATCTTTCTGTTCAAGCGCCATCTAC”, the binding signal was 1.65 RPM ratio (pull-down/input).

With “GATGATTGTTCTCCCAGCTGATGAATTTCACCCATCGAGTAAACAAATTTTCCTAATCTTTCTGTTCAAGCGCCATCTAC”, the binding signal was 0.921 RPM ratio (pull-down/input). Consider “GATGATTGTTCTCCCAGCTGATGAATTTTATTGGTCGAGTAAACAAATTTTCCTAATCTTTCTGTTCAAGCGCCATCTAC”, for which the binding signal was 1.74 RPM ratio (pull-down/input).

(Values after PMC12820563, “FoxP3 forms a head-to-head dimer in vivo and stabilizes its multimerization on adjacent microsatellites”.)
